ELG1 DNA repair = inhibitors of ELG1-dependent DNA repair in HEK293T cells; HEK293T ELG1-luciferase reporter, luminescence, 16 h; DNA damage induced by 5-fluorouridine; Potency, µM (series often up to 46.1 µM), inactives show top-dose activity change, negative = inhibition, most hits filed as inhibitors; 2.3% of 330,000 active; AID 504467; also: % is scaled to controls: 0 for no effect and ±100 for the full control effect; nearly all actives have a fitted effect of over 55% in size
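DMSO vehicle served as the neutral condition. Each well held 2,000 cells given 5-fluorouridine plus compound; after 16 hr at 37 °C/5% CO2, ONE-Glo was added and luciferase measured 30 min later.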
NPC1 prom act = NPC1 promoter activation. Huh7 NPC1 promoter luciferase reporter, 24 h. Potency, µM (titrated, usually from 9.22 µM), for the others: top-dose activation, most hits filed as activators. 2.4% of 320,000 active. AID 485313; also: % of control where 0% means no effect; nearly all actives have a fitted effect of over 60% in size
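Cells: Huh7 expressing luciferase under the NPC1 promoter, 1500/well. Seeded 2 h, compound added, incubated 24 h at 37 °C. Luciferase reagent, 10 min ambient, then luminescence.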
Rab9 prom act = activates the Rab9 promoter. 2.8% of 320,000 active. Huh7 Rab9 promoter-luciferase reporter, luminescence, 24 h. AID 485297. Potency, µM (highest dose often 9.22 µM), without a hit: at the top dose activation, negative = inhibition, actives largely listed as activators; also: % of control where 0% means no effect; nearly all actives have a fitted effect of over 60% in size
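Luminescence from Amplite-detected luciferase (10 minutes, ambient) reports Rab9 promoter activation. Before that, stable Rab9-luciferase Huh7 cells (1500/well, reduced-serum OP-MEM I plus 10% FBS) were exposed to compound for 24 hours at 37C.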
FLuc counter = firefly luciferase modulation, counter-screen for miR-21 project | 6.9% of 360,000 active | Potency, µM (doses to about 57.5 µM), inactives show at the top dose activity change, negative = inhibition, actives largely listed as inhibitors | purified FLuc, Km substrates, luminescence inhibition | P08659;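 also: plate controls were vehicle for no effect and reference inhibitor for full effect; nearly all actives have a fitted effect of over 55% in size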
Target sequence (P08659 whole entry, looked up): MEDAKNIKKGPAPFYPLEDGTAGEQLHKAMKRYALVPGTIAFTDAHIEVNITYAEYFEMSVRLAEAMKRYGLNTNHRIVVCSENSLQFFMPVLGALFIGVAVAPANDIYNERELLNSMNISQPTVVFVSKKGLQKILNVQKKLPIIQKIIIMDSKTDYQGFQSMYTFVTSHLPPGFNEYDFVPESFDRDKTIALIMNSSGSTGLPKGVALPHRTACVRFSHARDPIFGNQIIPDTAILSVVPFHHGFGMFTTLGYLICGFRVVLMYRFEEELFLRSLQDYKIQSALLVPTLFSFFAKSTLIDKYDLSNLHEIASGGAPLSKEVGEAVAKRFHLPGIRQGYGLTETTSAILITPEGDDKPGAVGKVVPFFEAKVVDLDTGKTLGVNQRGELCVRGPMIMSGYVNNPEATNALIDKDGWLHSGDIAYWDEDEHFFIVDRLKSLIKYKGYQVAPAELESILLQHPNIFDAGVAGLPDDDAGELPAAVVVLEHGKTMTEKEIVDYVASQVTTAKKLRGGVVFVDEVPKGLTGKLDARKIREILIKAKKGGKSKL
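Biochemical qHTS of compounds, final roughly 60 µM downward over six points, against 10 nM purified firefly luciferase using Km concentrations of substrates (10 uM D-luciferin, 10 uM ATP) in Tris acetate pH 7.5 buffer; luminescence output.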
ELG1 genotox = genotoxicity induction in ELG1-luciferase HEK293T cells. 1.3% of 330,000 active. HEK293T ELG1-luciferase reporter, luminescence, 16 h. AID 504466. Potency, µM (highest dose often 46 µM), for inactives: top-dose activity change, positive = activation, hits mostly activators; also: % of control where 0% means no effect; nearly all actives have a fitted effect of over 60% in size
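DMSO vehicle served as control against compound-treated ELG1-luciferase HEK293T cells; exposure lasted 16 hr at 37 °C and 5% CO2, followed by ONE-Glo luminescence detection after 30 min.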
SMN2 splice enh = increases expression of the SMN2 splice variant. HEK293 SMN2-luciferase splicing reporter, luminescence, 30-36 h. Potency, µM (top dose mostly 46.1 µM), inactives show at the top dose activity change, positive = activation, most hits filed as activators. 2.8% of 210,000 active. AID 1458; also: % of control where 0% means no effect; nearly all actives have a fitted effect of over 55% in size
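HEK293 cells carry an SMN2 […]–luciferase reporter in which exon 7 inclusion puts luciferase in frame. Cells were plated 10-12 h before compound addition, then incubated 30-36 h at 37C. ONE-Glo luminescence was read; sodium butyrate at 4.5 mM final served as control.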
Numbers without * were called inactive; ? = inconclusive; nt = no result shown; [ ] = dose if it differs, or a comment. This is a sample that favours compounds with a hit; in the whole collection about 9.2% have one here. Calls follow the shape of the dose curve; as a rule, active = well fitted curve in the direction sought with a large enough effect; inconclusive = small, poorly fitted or top-dose-only effect, or another doubt; inactive = no such curve, though single readings can be large; an effect the other way counts as inactive or inconclusive. Potency is read from the fitted curve at half-maximal effect.

SMILES	ELG1 DNA repair	NPC1 prom act	Rab9 prom act	FLuc counter	ELG1 genotox	SMN2 splice enh
O=C(Nc1cccc(-c2cn3cccnc3n2)c1)c1cccs1	-7%	0%	-3%	?	1%	13%
Cc1nc2ccccc2c(=O)n1/N=C/c1cn(-c2ccccc2)nc1-c1cccs1	?	19%	26%	2.7µM*	-1%	-17%
CCNc1ccc(C(=O)N/N=C/c2c(C)nn(-c3ccccc3)c2N2CCCC2)cc1[N+](=O)[O-]	21µM*	1%	-3%	4%	-7%	-13%
Cc1cnc(NC(=O)c2ccc3ncsc3c2)s1	?	1.3µM*	0.71µM*	3µM*	?	nt
COc1ccccc1OCC(=O)NNC(=O)C1CCN(c2ncnc3sc(C)c(C)c23)CC1	?	-4%	-1%	3%	-8%	nt
O=C(Nc1sc2c(c1-c1nc3ccccc3[nH]1)CCCC2)C1CCCC1	?	6%	8%	?	1%	-4%
Nc1c(C(=O)Nc2ccc3c(c2)OCCO3)nnn1Cc1cccc(Br)c1	?	?	4µM*	?	8%	nt
COc1cccc(NC(=O)COC(=O)c2c(C)nn(-c3ccccc3)c2C)c1	?	-1%	1%	21µM*	-3%	nt
Cc1nc(-c2ccc(F)cc2)sc1CCNC(=O)c1ccccc1C(F)(F)F	nt	nt	nt	-9%	nt	nt
Brc1ccc(-c2csc(-c3c[nH]c4ccccc34)n2)cc1	?	?	9%	21µM*	10%	?
CC(C)C(=O)Nc1cccc(-c2csc(-c3ccccc3)n2)c1	10%	-2%	-1%	17µM*	-1%	?
O=C(NCCc1ccccc1)c1ccc(CSc2nc3ccncc3n2Cc2ccc(F)cc2)cc1	nt	nt	nt	-2%	nt	15%
O=[N+]([O-])c1ccc(/C=C/c2ccc3cccc(O)c3n2)cc1	?	?	?	2.4µM*	?	nt
O=C(Nc1ccccc1)N(O)c1ccc(Cl)cc1	?	?	3.5µM*	12µM*	?	?
COc1ccc(N2CCN(C(=O)c3cccc(NC(=O)c4nsc5ccccc45)c3)CC2)cc1	nt	nt	nt	9.5µM*	nt	nt
CS(=O)(=O)c1ccc(-c2sc3cc4c(cc3c2C(=O)NN2CCOCC2)OCO4)cc1	4%	nt	nt	nt	-1%	nt
Cc1ccc(C2CC(=O)n3nc(-c4cccc(C)c4)nc3S2)cc1 (stereo not given)	nt	nt	nt	2%	nt	-5%
CC(=O)Nc1ccc(NC(=O)c2ccc(C)c(S(=O)(=O)Nc3cccc(C)c3)c2)cc1	21µM*	-10%	-6%	-15%	-10%	nt
O=S(=O)(Nc1ccc2c(c1)OCCO2)c1cccs1	?	2%	5%	?	7.3µM*	1%
NC1=NC(=Nc2ccc(Cl)cc2)c2ccccc21	16%	-2%	-5%	7.6µM*	17%	7%
Cc1ccc(F)c(NC(=O)c2c(-c3ccccc3)noc2C)c1	1%	1%	1%	0%	0%	nt
O=C(COc1ccc(Cl)cc1Cl)N/N=C/c1ccc[nH]1	?	-44%	-52%	13µM*	9%	nt
O=C(NN1CCOCC1)c1cn(-c2ccccc2)nc1-c1cccs1	?	1%	1%	21µM*	1%	nt
O=C(C#Cc1ccccc1)Nc1ccccc1F	?	?	?	1.9µM*	17%	nt
O=C(Nc1cccc(Cl)c1)c1ccc2c(c1)CCN2S(=O)(=O)c1ccccc1	nt	nt	nt	3%	nt	-7%
SMILES	ELG1 DNA repair	NPC1 prom act	Rab9 prom act	FLuc counter	ELG1 genotox	SMN2 splice enh
Cc1cc(=O)[nH]c(N/N=C/c2cn(CCC#N)nc2-c2ccccc2)n1	-6%	-1%	-1%	19µM*	4%	18%
COc1ccc(/C=C2\N=C(SC)NC2=O)cc1	nt	nt	nt	?	nt	2%
CCN(CC(=O)Nc1ccccc1C(F)(F)F)C(=O)c1cccc(N2C(=O)CCC2=O)c1	0%	-4%	0%	1%	-4%	nt
O=C(Cc1cccs1)NCc1ccc(Cl)cc1Cl	?	3.2µM*	2.8µM*	15µM*	?	nt
CCc1ccc(/C=C2\SC(=S)N(CCCC(=O)Nc3ccc(C(=O)O)cc3)C2=O)cc1	?	-22%	-33%	4.8µM*	7%	nt
CC(=O)c1c(C)oc2ccc(NS(=O)(=O)c3ccc(F)cc3C)cc12	6.5µM*	-3%	-5%	0%	-27%	nt
O=C(CCS(=O)(=O)c1ccccc1)N1CCN(c2ccccc2F)CC1	?	1.8µM*	1.3µM*	11µM*	8.2µM*	nt
O=c1c2ccccc2nc2c3ccccc3c(Cl)nn12	-2%	-8%	16%	-1%	3%	-65%
CCOC(=O)N1CCN(C(=O)c2cc3c(s2)-c2ccccc2OC3)CC1	-7%	-1%	-5%	1%	3%	1%
CN(C)c1c(F)cc(-c2nn[nH]n2)cc1F	?	1%	4%	15µM*	15%	nt
COCCn1c(SCC(=O)N2CCCCC2)nc2c([nH]c3ccccc32)c1=O	16µM*	4%	3%	-1%	-12%	nt
COc1ccc(NC(=O)C2CCN(S(=O)(=O)c3cccs3)CC2)cc1OC	?	-4%	-4%	3%	-6%	nt
CCCCNC(=O)C1CCC(Cn2c(=O)c3sccc3n(Cc3ccccc3)c2=O)CC1 (stereo not given)	nt	nt	nt	1%	nt	nt
COc1ccccc1CCNC(=O)C(=O)NCC(c1ccc2c(c1)OCO2)N1CCOCC1 (stereo not given)	nt	nt	nt	-1%	nt	nt
CCC1Oc2ccccc2N(CC(=O)NCc2ccccc2)C1=O (stereo not given)	nt	nt	nt	-4%	nt	nt
Cc1ccc(S(=O)(=O)/N=C(/Nc2ccc(O)c(C(=O)O)c2)c2ccccc2)cc1	13%	-1%	-6%	-14%	0%	nt
C/C(=N/NC(=O)c1ccoc1C)c1ccc(NC(=O)C2CCCC2)cc1	?	23%	27%	?	?	?
COc1ccc(CNC(=O)c2cc(-c3ccc(OC)cc3)on2)cc1	nt	nt	nt	5%	nt	-10%
Cc1nc(=S)c2c([nH]1)-c1ccccc1CC21CCCCC1	9%	-1%	0%	0%	-5%	nt
O=C(/C=C/c1ccco1)Nc1cccc(C(=O)Nc2ccccc2C(=O)O)c1	1%	-3%	1%	21µM*	-6%	nt
COc1ccccc1N1CCN(C(=O)c2cnc(N3CCCCC3)c3ccccc23)CC1	nt	nt	nt	-15%	nt	nt
Cc1nc(N)sc1-c1csc(Nc2ccc(Cl)cn2)n1	?	17%	16%	17µM*	-1%	-47%
Cc1ccc(C(=O)Cn2nnc3ccccc32)cc1	?	1.4µM*	1.6µM*	5.4µM*	?	?
COc1cccc(NC(=O)CN(C)C(=O)c2ccc(S(=O)(=O)Nc3ccccc3F)cc2)c1	11%	-3%	-1%	1%	0%	nt

Compound activity (PubChem BioAssay)
